Experimental data taken from PubChem BioAssay (EPA / NIEHS).
Results filed as inconclusive are left out. Active and inactive are the calls of the source. How the source made its calls: active means hit-call score of the fitted dose curve at least 0.9, where 1 is the maximum; inconclusive means response in the unintended direction; inactive means score below 0.9.

Tests used:
[1] = target: human Protein Tyrosine Phosphatase Non-receptor Type 6 (PTPN6), PTPN6 (gene 5777) (UniProt P29350); assay: NVS_ENZ_hPTPN6: NovaScreen (NVS) Enzymatic Assay for human Protein Tyrosine Phosphatase Non-receptor Type 6 (PTPN6) (AID 2283210)
In short: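 Recombinant human PTPN6 from SF9 cells, enzyme activity followed by fluorescence after mobility-shift separation of substrate and product at 1.33 h. Chemicals first tested at a single 25 uM in duplicate, then confirmed across concentration series; loss of signal relative to DMSO.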

[2] = target: Tyrosine-protein phosphatase non-receptor type 12 (Homo sapiens) (UniProt Q05209); assay: NVS_ENZ_hPTPN12: NovaScreen (NVS) Enzymatic Assay for human Protein Tyrosine Phosphatase Non-receptor Type 12 (PTPN12) (AID 2283204)
In short: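 Single-concentration duplicates (25 uM) preceded singleton concentration-response up to 50 uM for chemicals passing threshold. Cell-free recombinant PTPN12 activity was read 1.33 h after dosing via fluorescence after mobility-shift separation; loss of signal versus DMSO.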

[3] = target: Tyrosine-protein phosphatase non-receptor type 13 (Homo sapiens) (UniProt Q12923); assay: NVS_ENZ_hPTPN13: NovaScreen (NVS) Enzymatic Assay for human Protein Tyrosine Phosphatase Non-receptor Type 13 (PTPN13) (AID 2283205)
In short: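 Screened first at a single 25 uM in duplicate; compounds passing the threshold (e.g. 30% inhibition) were rerun in concentration series, top 50 uM. Recombinant enzyme, fluorescent substrate, mobility-shift separation, 0.5 h read. Data fitted as inhibition relative to DMSO.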

[4] = target: Tyrosine-protein phosphatase non-receptor type 14 (Homo sapiens) (UniProt Q15678); assay: NVS_ENZ_hPTPN14: NovaScreen (NVS) Enzymatic Assay for human Protein Tyrosine Phosphatase Non-receptor Type 14 (PTPN14) (AID 2283206)
Method: NVS_ENZ_hPTPN14 is a biochemical, single-readout assay that uses extracted gene-proteins in a cell-free assay. Measurements were taken 0.5 hour after chemical dosing in a 384-well plate.NVS_ENZ_hPTPN14 is one of one assay component(s) measured or calculated from the NVS_ENZ_hPTPN14 assay. It is designed to make measurements of enzyme activity, a form of enzyme reporter, as detected with fluorescence intensity signals by Fluorescence and electrophoretic mobility shift technology.Data from the assay component NVS_ENZ_hPTPN14 was analyzed into 1 assay endpoint. This assay endpoint, NVS_ENZ_hPTPN14, was analyzed in the positive analysis fitting direction relative to DMSO as the negative control and baseline of activity. Using a type of enzyme reporter, loss-of-signal activity can be used to understand changes in the enzymatic activity as they relate to the gene PTPN14. Furthermore, this assay endpoint can be referred to as a primary readout, because this assay has produced multiple assay endpoints where this one serves a enzymatic activity function. To generalize the intended target to other relatable targets, this assay endpoint is annotated to the phosphatase intended target family, where the subfamily is non-receptor tyrosine phosphatase. […]

[5] = target: human Protein Tyrosine Phosphatase Non-receptor Type 4 (PTPN4), PTPN4 (gene 5775) (UniProt P29074); assay: NVS_ENZ_hPTPN4: NovaScreen (NVS) Enzymatic Assay for human Protein Tyrosine Phosphatase Non-receptor Type 4 (PTPN4) (AID 2283208)
Method: (§1) NVS_ENZ_hPTPN4 is a biochemical, single-readout assay that uses extracted gene-proteins from SF9 in a cell-free assay. Measurements were taken 1.33 hours after chemical dosing in a 384-well plate.NVS_ENZ_hPTPN4 is one of one assay component(s) measured or calculated from the NVS_ENZ_hPTPN4 assay. It is designed to make measurements of enzyme activity, a form of enzyme reporter, as detected with fluorescence intensity signals by Fluorescence and electrophoretic mobility shift technology.Data from the assay component NVS_ENZ_hPTPN4 was analyzed into 1 assay endpoint. This assay endpoint, NVS_ENZ_hPTPN4, was analyzed in the positive analysis fitting direction relative to DMSO as the negative control and baseline of activity. Using a type of enzyme reporter, loss-of-signal activity can be used to understand changes in the enzymatic activity as they relate to the gene PTPN4. Furthermore, this assay endpoint can be referred to as a primary readout, because this assay has produced multiple assay endpoints where this one serves a enzymatic activity function. To generalize the intended target to other relatable targets, this assay endpoint is annotated to the phosphatase intended target family, where the subfamily is non-receptor tyrosine phosphatase.
(§2) Binding assays used specific radioligands (tritiated, iodinated) with non-radioactive competitive displacement ligands in agonist or antagonist protocols (as indicated) and various reference compounds and inhibitors to titrate specific binding to receptors and transporters. Most enzyme assays (CYPs, kinases, phosphatases, proteases, HDACs) used recombinant protein and specific substrates (fluorescence mostly, some colorimetric and radioactive) and inhibitors, followed by a biochemical separation of substrate and product. All assays for the biochemical HTS were initially run in duplicate at a single concentration (10 uM for CYP450 assays and 25 uM for all others). Assay-chemical combinations meeting a pre-defined threshold (e.g., 30% inhibition and other criteria defined below) were then run in singleton concentration-response format with maximum concentration of 20 uM for CYPs and 50 uM for all others. Each assay was run with positive and negative controls, and concurrent controls on every plate. The follow-up (secondary) screen tested active chemical-pairs in concentration series, as well as a few additional assays not tested in the primary screen, some selected negative inactives, and several cases re-run in the concentration series for confirmatory purposes.

[6] = target: human Protein Tyrosine Phosphatase Non-receptor Type 9 (PTPN9), PTPN9 (gene 5780) (UniProt P43378); assay: NVS_ENZ_hPTPN9: NovaScreen (NVS) Enzymatic Assay for human Protein Tyrosine Phosphatase Non-receptor Type 9 (PTPN9) (AID 2283209)
Method: as §1, with “NVS_ENZ_hPTPN9” for “NVS_ENZ_hPTPN4”, “plate.NVS_ENZ_hPTPN9” for “plate.NVS_ENZ_hPTPN4”, “NVS_ENZ_hPTPN9,” for “NVS_ENZ_hPTPN4,”, “PTPN9.” for “PTPN4.”
as §2

[7] = target: human Protein Tyrosine Phosphatase Receptor Type F (PTPRF), PTPRF (gene 5792) (UniProt P10586); assay: NVS_ENZ_hPTPRF: NovaScreen (NVS) Enzymatic Assay for human Protein Tyrosine Phosphatase Receptor Type F (PTPRF) (AID 2283213)
In short: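 Cell-free fluorescence enzyme assay with recombinant protein and substrate; product separated by electrophoretic mobility shift. Read 1 h after dosing, single 25 uM duplicate screen, then concentration-response up to 50 uM; loss of signal vs DMSO.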

[8] = target: human Protein Tyrosine Phosphatase Non-receptor Type 2 (PTPN2), PTPN2 (gene 5771) (UniProt P17706); assay: NVS_ENZ_hPTPN2: NovaScreen (NVS) Enzymatic Assay for human Protein Tyrosine Phosphatase Non-receptor Type 2 (PTPN2) (AID 2283207)
In short: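 Activity measured as fluorescence after mobility-shift separation of substrate and product, 1 h after compound. Duplicate single-point 25 uM primary testing, concentration series for actives; inhibition scored as signal loss relative to DMSO baseline.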

[9] = target: human Protein Tyrosine Phosphatase Receptor Type B (PTPRB), PTPRB (gene 5787) (UniProt P23467); assay: NVS_ENZ_hPTPRB: NovaScreen (NVS) Enzymatic Assay for human Protein Tyrosine Phosphatase Receptor Type B (PTPRB) (AID 2283211)
In short: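 Recombinant human PTPRB with a fluorescent substrate, product separated by electrophoretic mobility shift; read 1 h after dosing. Primary screen in duplicate at 25 uM; actives then retested in concentration series; loss of signal versus DMSO.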

[10] = target: human Protein Tyrosine Phosphatase Receptor Type C (PTPRC), PTPRC (gene 5788) (UniProt P08575); assay: NVS_ENZ_hPTPRC: NovaScreen (NVS) Enzymatic Assay for human Protein Tyrosine Phosphatase Receptor Type C (PTPRC) (AID 2283212)
Method: NVS_ENZ_hPTPRC is a biochemical, single-readout assay that uses extracted gene-proteins from yeast cells in a cell-free assay. Measurements were taken 1 hour after chemical dosing in a 96-well plate.NVS_ENZ_hPTPRC is one of one assay component(s) measured or calculated from the NVS_ENZ_hPTPRC assay. It is designed to make measurements of enzyme activity, a form of enzyme reporter, as detected with absorbance signals by Colorimetric technology.Data from the assay component NVS_ENZ_hPTPRC was analyzed into 1 assay endpoint. This assay endpoint, NVS_ENZ_hPTPRC, was analyzed in the positive analysis fitting direction relative to DMSO as the negative control and baseline of activity. […] Furthermore, this assay endpoint can be referred to as a primary readout, because this assay has produced multiple assay endpoints where this one serves a enzymatic activity function. […]
Binding assays used specific radioligands (tritiated, iodinated) with non-radioactive competitive displacement ligands in agonist or antagonist protocols (as indicated) and various reference compounds and inhibitors to titrate specific binding to receptors and transporters. Most enzyme assays (CYPs, kinases, phosphatases, proteases, HDACs) used recombinant protein and specific substrates (fluorescence mostly, some colorimetric and radioactive) and inhibitors, followed by a biochemical separation of substrate and product. […]

Chain of human Protein Tyrosine Phosphatase Non-receptor Type 4 (PTPN4), PTPN4 (gene 5775) (P29074 whole entry, looked up): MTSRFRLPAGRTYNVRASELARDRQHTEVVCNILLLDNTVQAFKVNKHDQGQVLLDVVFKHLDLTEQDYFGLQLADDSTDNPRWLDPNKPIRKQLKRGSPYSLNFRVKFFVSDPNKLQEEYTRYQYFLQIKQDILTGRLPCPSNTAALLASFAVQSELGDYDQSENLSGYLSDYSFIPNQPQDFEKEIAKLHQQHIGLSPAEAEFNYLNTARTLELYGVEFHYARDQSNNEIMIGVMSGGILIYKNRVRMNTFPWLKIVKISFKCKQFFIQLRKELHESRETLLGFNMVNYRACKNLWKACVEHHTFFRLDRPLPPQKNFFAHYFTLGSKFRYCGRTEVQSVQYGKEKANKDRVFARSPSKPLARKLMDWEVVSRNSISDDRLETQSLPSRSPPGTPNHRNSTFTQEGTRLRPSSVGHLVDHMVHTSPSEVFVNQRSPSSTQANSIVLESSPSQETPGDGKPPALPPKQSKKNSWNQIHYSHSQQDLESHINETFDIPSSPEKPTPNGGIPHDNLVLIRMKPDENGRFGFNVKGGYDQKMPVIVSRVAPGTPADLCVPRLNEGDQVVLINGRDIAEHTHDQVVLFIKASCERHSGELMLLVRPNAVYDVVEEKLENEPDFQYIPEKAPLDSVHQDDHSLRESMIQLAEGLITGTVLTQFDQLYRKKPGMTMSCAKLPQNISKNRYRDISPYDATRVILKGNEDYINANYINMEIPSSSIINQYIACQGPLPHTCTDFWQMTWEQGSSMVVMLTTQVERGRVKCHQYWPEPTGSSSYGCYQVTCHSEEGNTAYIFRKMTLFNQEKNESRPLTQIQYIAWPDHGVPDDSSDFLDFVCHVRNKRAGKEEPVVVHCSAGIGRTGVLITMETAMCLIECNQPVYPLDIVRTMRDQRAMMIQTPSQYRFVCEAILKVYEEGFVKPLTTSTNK
Chain of human Protein Tyrosine Phosphatase Non-receptor Type 6 (PTPN6), PTPN6 (gene 5777) (P29350 whole entry, looked up): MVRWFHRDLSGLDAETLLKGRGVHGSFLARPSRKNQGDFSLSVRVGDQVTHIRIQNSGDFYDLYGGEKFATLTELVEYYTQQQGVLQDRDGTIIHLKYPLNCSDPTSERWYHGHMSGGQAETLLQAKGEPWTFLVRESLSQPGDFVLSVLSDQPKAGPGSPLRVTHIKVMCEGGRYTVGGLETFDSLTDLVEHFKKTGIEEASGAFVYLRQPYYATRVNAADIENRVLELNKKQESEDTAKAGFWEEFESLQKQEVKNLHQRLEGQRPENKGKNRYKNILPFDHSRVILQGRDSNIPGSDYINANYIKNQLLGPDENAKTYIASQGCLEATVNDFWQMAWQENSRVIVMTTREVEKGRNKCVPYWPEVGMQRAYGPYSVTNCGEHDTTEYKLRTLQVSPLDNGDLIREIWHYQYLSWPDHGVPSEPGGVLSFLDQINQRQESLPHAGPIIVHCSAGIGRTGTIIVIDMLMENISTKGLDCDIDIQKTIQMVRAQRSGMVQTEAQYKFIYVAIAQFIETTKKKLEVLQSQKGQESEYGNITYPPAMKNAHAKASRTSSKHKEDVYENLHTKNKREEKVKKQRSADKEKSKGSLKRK
Chain of human Protein Tyrosine Phosphatase Non-receptor Type 2 (PTPN2), PTPN2 (gene 5771) (P17706 whole entry, looked up): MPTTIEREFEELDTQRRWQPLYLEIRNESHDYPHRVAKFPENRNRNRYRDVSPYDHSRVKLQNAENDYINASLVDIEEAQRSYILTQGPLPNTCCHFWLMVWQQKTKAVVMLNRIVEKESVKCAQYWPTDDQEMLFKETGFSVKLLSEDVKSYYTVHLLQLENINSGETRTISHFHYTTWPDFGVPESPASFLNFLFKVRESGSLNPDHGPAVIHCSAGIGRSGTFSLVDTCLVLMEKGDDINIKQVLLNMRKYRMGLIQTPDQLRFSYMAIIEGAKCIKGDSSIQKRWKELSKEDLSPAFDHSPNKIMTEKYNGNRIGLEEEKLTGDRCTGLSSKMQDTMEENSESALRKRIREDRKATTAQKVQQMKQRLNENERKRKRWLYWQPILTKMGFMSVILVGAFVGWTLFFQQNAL
Chain of human Protein Tyrosine Phosphatase Non-receptor Type 9 (PTPN9), PTPN9 (gene 5780) (P43378 whole entry, looked up): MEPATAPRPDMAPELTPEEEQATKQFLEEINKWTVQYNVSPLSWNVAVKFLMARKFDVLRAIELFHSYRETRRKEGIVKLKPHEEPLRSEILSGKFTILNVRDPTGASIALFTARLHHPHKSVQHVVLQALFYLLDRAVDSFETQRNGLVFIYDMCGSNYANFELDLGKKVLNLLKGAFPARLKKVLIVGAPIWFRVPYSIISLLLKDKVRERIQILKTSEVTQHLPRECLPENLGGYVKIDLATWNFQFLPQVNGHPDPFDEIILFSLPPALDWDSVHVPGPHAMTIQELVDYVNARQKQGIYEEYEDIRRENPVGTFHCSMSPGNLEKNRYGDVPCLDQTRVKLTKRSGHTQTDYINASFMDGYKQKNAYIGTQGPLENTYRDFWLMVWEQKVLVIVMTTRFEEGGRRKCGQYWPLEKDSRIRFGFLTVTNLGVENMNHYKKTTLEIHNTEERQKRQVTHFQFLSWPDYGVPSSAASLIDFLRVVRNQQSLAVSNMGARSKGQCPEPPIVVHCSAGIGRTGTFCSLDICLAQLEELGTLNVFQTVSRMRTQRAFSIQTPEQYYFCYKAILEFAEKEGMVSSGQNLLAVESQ
Chain of human Protein Tyrosine Phosphatase Receptor Type F (PTPRF), PTPRF (gene 5792) (P10586 whole entry, looked up): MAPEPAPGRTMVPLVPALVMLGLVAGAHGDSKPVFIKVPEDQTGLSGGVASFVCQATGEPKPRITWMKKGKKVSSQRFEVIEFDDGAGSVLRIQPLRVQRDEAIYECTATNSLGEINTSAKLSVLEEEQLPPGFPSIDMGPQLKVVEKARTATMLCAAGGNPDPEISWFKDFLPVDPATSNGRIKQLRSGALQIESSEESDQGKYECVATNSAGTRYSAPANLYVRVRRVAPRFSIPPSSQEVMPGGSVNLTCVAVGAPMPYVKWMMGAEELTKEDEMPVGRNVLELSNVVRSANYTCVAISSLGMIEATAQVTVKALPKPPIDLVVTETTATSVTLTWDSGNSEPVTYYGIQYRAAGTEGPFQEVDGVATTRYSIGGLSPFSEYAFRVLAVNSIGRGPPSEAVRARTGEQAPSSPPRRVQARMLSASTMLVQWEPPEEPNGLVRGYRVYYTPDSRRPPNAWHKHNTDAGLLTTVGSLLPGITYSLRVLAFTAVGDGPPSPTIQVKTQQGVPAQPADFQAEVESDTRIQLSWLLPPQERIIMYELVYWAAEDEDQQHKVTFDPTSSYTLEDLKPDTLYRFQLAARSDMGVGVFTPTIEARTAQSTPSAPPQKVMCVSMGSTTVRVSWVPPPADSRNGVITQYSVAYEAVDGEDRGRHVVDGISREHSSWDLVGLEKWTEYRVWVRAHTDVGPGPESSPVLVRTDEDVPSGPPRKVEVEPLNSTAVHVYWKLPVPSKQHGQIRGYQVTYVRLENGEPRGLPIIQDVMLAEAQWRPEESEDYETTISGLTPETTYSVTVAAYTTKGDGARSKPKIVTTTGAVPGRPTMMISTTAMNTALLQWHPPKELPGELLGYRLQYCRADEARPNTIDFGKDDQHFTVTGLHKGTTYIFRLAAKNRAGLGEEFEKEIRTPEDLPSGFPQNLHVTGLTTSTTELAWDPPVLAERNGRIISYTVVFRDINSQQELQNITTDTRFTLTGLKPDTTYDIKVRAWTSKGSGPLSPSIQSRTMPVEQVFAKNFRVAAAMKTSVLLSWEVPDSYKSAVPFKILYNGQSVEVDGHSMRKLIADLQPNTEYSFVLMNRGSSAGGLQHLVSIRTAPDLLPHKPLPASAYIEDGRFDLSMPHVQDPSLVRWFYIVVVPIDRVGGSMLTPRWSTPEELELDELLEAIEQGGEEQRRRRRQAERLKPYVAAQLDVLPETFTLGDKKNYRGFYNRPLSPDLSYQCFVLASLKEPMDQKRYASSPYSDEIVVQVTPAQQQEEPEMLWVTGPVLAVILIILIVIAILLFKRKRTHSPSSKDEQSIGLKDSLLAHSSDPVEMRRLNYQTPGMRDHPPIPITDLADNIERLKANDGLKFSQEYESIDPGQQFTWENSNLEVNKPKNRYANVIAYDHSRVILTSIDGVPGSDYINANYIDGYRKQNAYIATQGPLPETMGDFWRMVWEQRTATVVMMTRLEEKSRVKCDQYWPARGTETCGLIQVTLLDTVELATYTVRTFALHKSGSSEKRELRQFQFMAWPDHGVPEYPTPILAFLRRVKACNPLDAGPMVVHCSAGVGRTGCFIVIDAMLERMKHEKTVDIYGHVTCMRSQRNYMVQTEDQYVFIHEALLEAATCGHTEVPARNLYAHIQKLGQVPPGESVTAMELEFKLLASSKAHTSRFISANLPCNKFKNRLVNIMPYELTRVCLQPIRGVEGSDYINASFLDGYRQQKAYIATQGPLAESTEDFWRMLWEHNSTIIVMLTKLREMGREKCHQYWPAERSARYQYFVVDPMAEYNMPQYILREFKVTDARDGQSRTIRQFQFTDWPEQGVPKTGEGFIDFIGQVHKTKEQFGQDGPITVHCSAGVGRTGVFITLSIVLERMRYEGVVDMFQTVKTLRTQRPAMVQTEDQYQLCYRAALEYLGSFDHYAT

## Nn1cnnc1
[1]
  outcome: inactive

## CC1=C2C[C@H]3[C@@H](CC=C4C[C@@H](O)CC[C@@]43C)[C@@H]2CC[C@]12O[C@@H]1C[C@H](C)CN[C@H]1[C@H]2C
[2]
  outcome: inactive
[3]
  AC50: 6.4 µM (active)
[4]
  outcome: inactive
[5]
  AC50: 16 µM (active)
[6]
  outcome: inactive

## O=S(=O)(O)C(F)(F)C(F)(F)C(F)(F)C(F)(F)C(F)(F)C(F)(F)F
[7]
  outcome: inactive

## O=C(O)C(F)(F)C(F)(F)C(F)(F)C(F)(F)C(F)(F)F
[8]
  outcome: inactive
[5]
  outcome: inactive
[6]
  outcome: inactive
[9]
  outcome: inactive

## CC(C)C(=O)OCC(C)(C)C(OC(=O)C(C)C)C(C)C (centres undefined)
[3]
  outcome: inactive
[8]
  outcome: inactive
[5]
  outcome: inactive

## C=CC(N)=O
[7]
  outcome: inactive

## C1CC2OC2CC1C1CO1 (centres undefined)
[6]
  outcome: inactive
[1]
  outcome: inactive

## Cc1cc(O)ccc1Cl
[8]
  outcome: inactive
[6]
  outcome: inactive
[1]
  outcome: inactive

## CN(C)c1nc(=O)n(C2CCCCC2)c(=O)n1C
[5]
  outcome: inactive

## O=C(O)C(F)(F)C(F)(F)C(F)(F)C(F)(F)C(F)(F)C(F)(F)C(F)(F)C(F)(F)C(F)(F)F
[10]
  AC50: 15.8 µM (active)

## Oc1ccc(Cl)cc1Cl
[7]
  outcome: inactive

## O=C(O)C(F)(F)C(F)(F)C(F)(F)C(F)(F)C(F)(F)C(F)(F)C(F)(F)C(F)(F)F
[2]
  outcome: inactive
[6]
  AC50: 25 µM (active)
[9]
  outcome: inactive
[7]
  outcome: inactive

## CCC(C)c1cc([N+](=O)[O-])cc([N+](=O)[O-])c1O (centres undefined)
[10]
  AC50: 25 µM (active)

## CCOCCOC(C)=O
[1]
  outcome: inactive
